Results filed as inconclusive are left out. Active and inactive are the calls of the source. Calls come from the whole dose curve; as a rule, active = well fitted inhibition curve with a large enough effect; inconclusive = small, poorly fitted or top-dose-only effect; inactive = flat fitted curve, though single readings scatter.

Assay in all cases: qHTS profiling for inhibitors of Plasmodium falciparum proliferation (AID 504749); note: nearly all actives have a fitted effect of over 60% in size
What all share (conditions): P. falciparum in erythrocytes, SYBR Green DNA, 72 h; series mostly up to 28.7 µM
Background: qHTS replaces the single test concentration by a dilution series.

One assay deals with ATS95. A digest of the protocol:
(§1)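 Three-day growth assay of blood-stage parasites in erythrocytes (0.3% parasitemia, 2.5% hematocrit) at 37 C, 5% CO2, quantified by SYBR Green DNA staining after overnight detergent lysis.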

Another assay concerns C2A. A digest of the protocol:
as §1

A further assay has as its system CP185. A digest of the protocol: as §1
A further assay deals with CP191. A digest of the protocol:
as §1

The test system of another assay is CP192. A digest of the protocol: as §1
For the next assay, the system named is CP194. The method in brief:
as §1

Another assay relates to CP201. The method in brief: as §1
In another assay the test system is CP203. A digest of the protocol:
as §1

For another assay, the system named is CP211. The method in brief: as §1
Another assay deals with CP215. A digest of the protocol:
as §1

The next assay concerns CP217. A digest of the protocol:
as §1

In a further assay the test system is CP237. The method in brief: as §1
A further assay deals with CP238. A digest of the protocol: as §1
Another assay relates to CP247. A digest of the protocol: as §1
Another assay concerns CP250. A digest of the protocol:
as §1

The next assay concerns CP252. The method in brief: as §1
The test system of another assay is CP256. The method in brief:
as §1

The subject of a further assay is CP260. A digest of the protocol:
as §1

In a further assay the test system is CP262. A digest of the protocol:
as §1

The next assay concerns CP265. The method in brief:
as §1
Potency is the fitted concentration of half-maximal effect.

In the case of `Cc1ccc(S(=O)(=O)NC(=O)NC2CCCC2)cc1`, the Potency entry with ATS95, with C2A, in the assay on CP185, in the assay with CP191, with CP192 and with CP194 was “inactive” throughout. The Potency result in the assay on CP201, with CP203, in the assay with CP211, in the assay on CP215, in the assay on CP217 and with CP237 was “inactive” throughout. For the same compound, the Potency result with CP238, with CP247, in the assay with CP250, with CP252, with CP256 and in the assay with CP260 was “inactive” each time. In addition, the Potency result in the assay on CP262 and in the assay on CP265 was “inactive” each time.
For the compound `CCOC(=O)c1c(N)sc2c1CCN(Cc1ccccc1)C2`, the Potency in the assay with ATS95 is 8.91 µM (active); with C2A, 11.2 µM (active); in the assay with CP185, 5.01 µM (active); in the assay with CP191, 5.01 µM (active); with CP192, 5.36 µM (active); in the assay with CP194, 7.57 µM (active). Also, the Potency is 6.75 µM (active) with CP201; 4.26 µM (active) with CP203; 6.75 µM (active) in the assay on CP211; 8.49 µM (active) in the assay on CP215; 5.62 µM (active) in the assay on CP217; 7.94 µM (active) in the assay on CP237. The Potency was 5.62 µM (active) with CP238; 3.98 µM (active) in the assay with CP247; 5.01 µM (active) in the assay on CP250; 7.94 µM (active) in the assay on CP252; 5.01 µM (active) in the assay on CP256; 6.31 µM (active) with CP260.
As to `CCCCCCCCCCCCCCCCO`, the Potency result in the assay on ATS95, with C2A, with CP185, with CP191, in the assay with CP192 and with CP194 was “inactive” in each case. The Potency entry in the assay with CP201, in the assay on CP203, in the assay on CP211, with CP215, in the assay with CP217 and in the assay on CP237 was “inactive” throughout. Besides, the Potency result in the assay on CP238, in the assay on CP247, in the assay with CP250, in the assay with CP252, in the assay on CP256 and with CP260 was “inactive” in each case. The Potency entry in the assay on CP262 and with CP265 was “inactive” throughout.
For the compound `c1ccc(CC2=NCCN2)cc1`, the Potency result in the assay with ATS95, with C2A, in the assay with CP185, with CP191, in the assay on CP192 and with CP194 was “inactive” throughout. Further, the Potency result with CP201, with CP203, in the assay with CP211, in the assay on CP215, with CP217 and in the assay on CP237 was “inactive” in each case. The Potency result in the assay with CP238, in the assay on CP247, with CP250, in the assay with CP252, with CP256 and with CP260 was “inactive” throughout. Moreover, the Potency entry in the assay on CP262 and with CP265 was “inactive” throughout.
Consider `C/C=C/C=N/NC(=O)c1ccncc1`, for which the Potency result in the assay on ATS95, in the assay with C2A, in the assay on CP185, with CP191, in the assay on CP192 and with CP194 was “inactive” throughout. For the same compound, the Potency entry in the assay on CP201, in the assay with CP203, in the assay with CP211, with CP215, in the assay with CP217 and with CP237 was “inactive” in each case. In addition, the Potency entry in the assay with CP238, with CP247, in the assay on CP250, in the assay on CP252, in the assay with CP256 and in the assay with CP260 was “inactive” throughout. Also, the Potency result in the assay on CP262 and in the assay on CP265 was “inactive” in each case.
As to `CC1=C(C(=O)O)N2C(=O)[C@@H](NC(=O)[C@H](N)c3ccccc3)[C@H]2SC1`, the Potency entry in the assay on ATS95, in the assay with C2A, in the assay with CP185, with CP191, in the assay with CP192 and in the assay on CP194 was “inactive” in each case. Further, the Potency entry with CP201, with CP203, in the assay on CP211, in the assay on CP215, in the assay on CP217 and with CP237 was “inactive” each time. Also, the Potency entry in the assay on CP238, in the assay with CP247, in the assay on CP250, with CP252, with CP256 and in the assay with CP260 was “inactive” each time. Also, the Potency entry in the assay on CP262 and in the assay on CP265 was “inactive” throughout.
As to `CCCCNc1ccc(C(=O)OCCOCCOCCOCCOCCOCCOCCOCCOCCOC)cc1`, the Potency entry with ATS95, in the assay on C2A, in the assay with CP185, in the assay with CP191, with CP192 and in the assay with CP194 was “inactive” throughout. Further, the Potency entry with CP201, in the assay with CP203, with CP211, in the assay with CP215, in the assay on CP217 and with CP237 was “inactive” throughout. The Potency entry with CP238, in the assay with CP247, with CP250, in the assay with CP252, in the assay on CP256 and in the assay with CP260 was “inactive” throughout. For the same compound, the Potency result with CP262 and in the assay with CP265 was “inactive” each time.
Regarding `Nc1nc(N)c(-c2ccccc2)s1`, the Potency result with ATS95, with C2A, in the assay with CP185, with CP191, with CP192 and with CP194 was “inactive” each time. Also, the Potency entry in the assay with CP201, in the assay with CP203, in the assay on CP211, in the assay with CP215, in the assay with CP217 and in the assay with CP237 was “inactive” each time. Also, the Potency result in the assay with CP238, with CP247, in the assay on CP250, in the assay with CP252, in the assay with CP256 and in the assay with CP260 was “inactive” each time. The Potency result in the assay on CP262 and in the assay on CP265 was “inactive” throughout.
As for `O=S(=O)(O)c1ccc(O)cc1`, the Potency result in the assay on ATS95, in the assay with C2A, in the assay on CP185, in the assay on CP191, in the assay with CP192 and with CP194 was “inactive” in each case. Also, the Potency result with CP201, with CP203, in the assay with CP211, with CP215, in the assay on CP217 and in the assay on CP237 was “inactive” in each case. Also, the Potency result in the assay on CP238, in the assay on CP247, in the assay on CP250, in the assay with CP252, in the assay on CP256 and in the assay on CP260 was “inactive” throughout. In addition, the Potency entry in the assay with CP262 and in the assay on CP265 was “inactive” in each case.
Take `OC1C(O)C(O)C(O)C(O)C1O` (stereo not drawn): the Potency entry in the assay with ATS95, in the assay with C2A, with CP185, with CP191, with CP192 and in the assay on CP194 was “inactive” throughout. Besides, the Potency result in the assay with CP201, in the assay with CP203, in the assay with CP211, with CP215, with CP217 and in the assay on CP237 was “inactive” in each case. Moreover, the Potency result in the assay on CP238, in the assay on CP247, in the assay on CP250, in the assay with CP252, in the assay on CP256 and with CP260 was “inactive” throughout. Besides, the Potency entry with CP262 and in the assay on CP265 was “inactive” each time.
On to `CCCCCCCCCCCCSCCOCCO`, for which the Potency entry in the assay on ATS95, in the assay with C2A, with CP185, with CP191, in the assay with CP192 and in the assay with CP194 was “inactive” throughout. Moreover, the Potency result in the assay with CP201, with CP203, in the assay on CP211, with CP215, in the assay with CP217 and with CP237 was “inactive” each time. The Potency entry in the assay on CP238, with CP247, with CP250, in the assay on CP252, in the assay with CP256 and with CP260 was “inactive” in each case. Moreover, the Potency entry with CP262 and in the assay with CP265 was “inactive” each time.
Regarding `OCc1ccccn1`, the Potency result with ATS95, in the assay with C2A, in the assay on CP185, in the assay with CP191, in the assay with CP192 and with CP194 was “inactive” each time. In addition, the Potency result in the assay on CP201, in the assay with CP203, in the assay with CP211, in the assay on CP215, in the assay on CP217 and in the assay with CP237 was “inactive” throughout. In addition, the Potency entry in the assay with CP238, with CP247, in the assay with CP250, in the assay on CP252, in the assay with CP256 and with CP260 was “inactive” each time. Moreover, the Potency entry in the assay with CP262 and in the assay on CP265 was “inactive” each time.
Take `NC(=O)c1ccccc1O`: the Potency entry in the assay on ATS95, in the assay with C2A, with CP185, with CP191, with CP192 and in the assay with CP194 was “inactive” each time. The Potency entry in the assay on CP201, in the assay with CP203, in the assay on CP211, with CP215, with CP217 and in the assay with CP237 was “inactive” throughout. Besides, the Potency result with CP238, in the assay with CP247, with CP250, in the assay with CP252, in the assay on CP256 and with CP260 was “inactive” throughout. The Potency result with CP262 and with CP265 was “inactive” in each case.
Take `O=C(NCCc1c[nH]c2ccccc12)c1cccnc1`: the Potency result in the assay on ATS95, in the assay on C2A, in the assay on CP185, in the assay on CP191, in the assay with CP192 and with CP194 was “inactive” in each case. For the same compound, the Potency entry with CP201, in the assay on CP203, in the assay on CP211, with CP215, with CP217 and with CP237 was “inactive” throughout. Besides, the Potency result in the assay on CP238, with CP247, in the assay with CP250, in the assay on CP252, in the assay on CP256 and in the assay on CP260 was “inactive” throughout. Moreover, the Potency entry with CP262 and with CP265 was “inactive” each time.

The values above are taken from PubChem BioAssay (NCATS).
